D3 ag: qHTS of D3 Dopamine Receptor Agonist: qHTS; D3R DiscoveRx beta-arrestin cells, luminescence, 90 min; max activation, %; D(3) dopamine receptor (Homo sapiens), P35462; 410,000 compounds, 0.58% hits; in the data active = max activation above about 30%; note: 0% is about no effect
Target sequence (P35462 whole entry, looked up): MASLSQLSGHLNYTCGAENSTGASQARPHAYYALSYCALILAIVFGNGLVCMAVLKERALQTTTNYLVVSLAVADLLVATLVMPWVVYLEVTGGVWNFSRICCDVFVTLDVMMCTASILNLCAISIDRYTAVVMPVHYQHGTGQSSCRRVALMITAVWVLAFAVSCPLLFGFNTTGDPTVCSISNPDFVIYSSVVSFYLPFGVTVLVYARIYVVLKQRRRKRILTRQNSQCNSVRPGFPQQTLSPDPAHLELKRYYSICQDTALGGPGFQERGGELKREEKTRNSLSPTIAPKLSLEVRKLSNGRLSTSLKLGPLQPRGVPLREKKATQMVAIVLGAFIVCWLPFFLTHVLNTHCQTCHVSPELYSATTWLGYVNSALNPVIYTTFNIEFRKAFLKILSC
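Agonist-mode cell screen: cells plated at 1500/well and incubated overnight at 37 °C, then exposed to library compounds for 90 min at 37 °C. Detection reagent was added for 30–60 min at room temperature, and luminescence was read.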
uPA generation: qHTS for Inhibitors of Cell Surface uPA Generation. Potency, µM (series often up to 38.3 µM), inactives show top-dose activity change, negative = inhibition, hits mostly inhibitors. 330,000 compounds, 0.31% hits. cell surface uPA generation assay, qHTS; active = well fitted inhibition curve with a large enough effect; inconclusive = small, poorly fitted or top-dose-only effect; inactive = no such curve, though single readings can be large or run the other way; tested in mouse RAW 264.7 cells; note: potency is the fitted concentration of half-maximal effect; % is set by controls: 0 for no effect and ±100 for the full control effect; nearly all actives have a fitted effect of over 55% in size
DRD3 antagonist: qHTS of D3 Dopamine Receptor Antagonist: qHTS | 360,000 compounds, 2.5% hits | D3R cells, DiscoveRx beta-arrestin luminescence, antagonist mode; stronger effect = lower value | D(3) dopamine receptor (Homo sapiens), P35462 | max response, negative = inhibition, %; in the data active = max response below about -50%; inconclusive = no clear call, values can overlap the other calls; note: % is set by controls: 0 for no effect and ±100 for the full control effect
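Cells plated overnight at 1500 cells/well, then exposed to library compounds with dopamine controls for 90 minutes at 37 degrees C. DiscoveRx reagent added for 30–60 minutes at room temperature; luminescence read, quantitative HTS format.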
RGS4 inh: Inhibitors of Regulator of G Protein Signaling (RGS) 4: qHTS. Transcreener GDP fluorescence polarization, RGS4-accelerated GTP hydrolysis. Potency, µM (highest dose often 114 µM), for the others: top-dose activity change, negative = inhibition, hits mostly inhibitors. 390,000 compounds, 0.039% hits; active = well fitted inhibition curve with a large enough effect; inconclusive = small, poorly fitted or top-dose-only effect; inactive = no such curve, though single readings can be large or run the other way; note: potency is the fitted concentration of half-maximal effect; % is set by controls: 0 for no effect and ±100 for the full control effect; nearly all actives have a fitted effect of over 75% in size
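MLSMR compounds (23 nl, pin-transferred) preincubated 10 min at room temperature with a 500nM (2x) first reagent, then RGS4 at 900nM (2x) plus Transcreener GDP mix added; fluorescence polarization (620/688 nm) read before and after 90 min at 30 °C.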
Numbers without * were called inactive; u = inconclusive; x = not tested or not shown; [ ] = dose if it differs, or a comment. Sampled rows, rich in hits. Any-hit rate of the full collection: about 3.1%.

SMILES	D3 ag	uPA generation	DRD3 antagonist	RGS4 inh
CC1CN(CCCOc2ccccc2[N+](=O)[O-])CC(C)O1 (configuration not stated)	-50	x	-59*	24%
CCOC(=O)C1(CCOC)CCN(Cc2nc(-c3cccs3)oc2C)CC1	-12	2%	u	12%
COc1ccc2c(c1)CCC1C2=NN(/C(C)=C/C(C)=O)C1c1cccc(F)c1 (configuration not stated)	2	-27%	-58*	9%
COc1ccc(-c2nnc(-c3ccccc3)o2)cc1OC	-1	u	-8	8%
Cc1cc(C(=O)N/N=C/c2cccc(OC(=O)c3cccc(Br)c3)c2)n[nH]1	-12	-11%	1	21%
Cc1cccc(CNC(=O)c2cc3cc(S(=O)(=O)N4CCCCC4)ccc3n2C)c1	-5	x	x	13%
CC1(C)CC(=O)C(C=Nc2ccccc2Sc2ccccc2)=C(O)C1	-18	-5%	-54*	-30%
Fc1cccc(CCN2CCN=C2Nc2ccccc2)c1	-65	5%	-74*	16%
O=C(c1cc(-c2ccc3c(c2)OCO3)on1)N1CCN(c2ccc(F)cc2)CC1	-10	x	8	-20%
Cc1ccccc1/C=C/C12NC(=O)CN1c1ccccc1C2(C)C (configuration not stated)	31*	3%	19	3%
c1cncc(-c2nnc(-c3ccco3)o2)c1	2	7%	-108*	9%
Cc1[nH]n(-c2ccc([N+](=O)[O-])cc2)c(=O)c1C=NCCN1CCN(C(=O)c2ccc(F)cc2)CC1	0	x	21	7%
CCCCSCCCNC(=O)CN1C(=O)COc2ccc(S(=O)(=O)N3CCCC3)cc21	3	x	x	-5%
CCC(C)NC(=O)CN1C(=O)C(CC)Sc2ccccc21 (configuration not stated)	1	0%	-1	-2%
O=C(Cn1ncc(Cl)c(Cl)c1=O)c1ccc2c(c1)OCCO2	-13	-10%	-54*	-19%
Oc1ccc(Br)cc1/C=N/N1CCCCC1	-11	2%	-12	0%
CC(C)(C)OC(=O)N1C(=O)[C@](OC(=O)c2ccccc2)(c2ccc(F)cc2)c2ccccc21	1	x	-2	x
O=C1Nc2ccc(F)cc2C12Nc1ccccc1-c1nnc(SCc3ccccc3F)nc1O2 (configuration not stated)	-28	2%	-51*	3%
CCc1ccc(NC(=O)c2cc3c(COC(C)=O)cnc(C)c3oc2=O)cc1	12	x	x	-5%
CC(CN1CCCCC1)OC(=O)c1ccc(Cl)cc1 (configuration not stated)	-18	5%	-56*	-13%
COc1ccc(NC(=O)Cn2c(=O)c3cc(Cl)ccc3n3nncc23)cc1	-11	x	x	23%
CC1CN(CCCOc2ccc([N+](=O)[O-])cc2)CC(C)O1 (configuration not stated)	-7	2%	-15	24%
CCOC(=O)C1CCCN(C(=O)Cn2ncc3c(C)n(Cc4ccccc4F)c(C)c3c2=O)C1 (configuration not stated)	9	x	x	16%
CC(C)NC(=O)COc1coc(CN2CCN(c3cccc(Cl)c3)CC2)cc1=O	-7	-2%	8	21%
Cc1cccc2sc(NNC(=O)c3cc(-c4cccs4)nc4ccccc34)nc12	46*	u	126	-2%
CCC(c1nnnn1C1CCCC1)N1CCN(C/C=C/c2ccccc2)CC1 (configuration not stated)	-11	x	-61*	x
Cc1ccc2c(c1)C(=O)C(=O)N2c1ccc(C(F)(F)F)cc1	-19	5%	-15	-9%
COc1ccc(-c2coc3c(C(=O)NCC4CC4)cccc23)c(C)c1	56*	x	276	x
COc1ccc(/C=C/CN2CCCC(CO)(Cc3cccc(Cl)c3)C2)cc1 (configuration not stated)	-17	-6%	-60*	-8%
CN1CCN(c2nc3cc(C(F)(F)F)ccc3n3cccc23)CC1	-72	-12%	-52*	11%[56.9 µM]
